We go through 92 compounds from PubChem BioAssay AID1794842 (National Center for Advancing Translational Sciences (NCATS), 2023).

In all, about 2,800 compounds went through this assay and fewer than 10 were called active. Calls follow the shape of the dose curve; as a rule, active = well fitted curve in the direction sought with a large enough effect; inconclusive = small, poorly fitted or top-dose-only effect, or another doubt; inactive = no such curve, though single readings can be large or run the other way. Only a sample is shown.

The target of this assay is Metallo-beta-lactamase type 2 (Klebsiella pneumoniae) (UniProt C7C422). Briefly: qHTS to identify inhibitors of the New Delhi Metallo-beta-lactamase (NDM): Meropenem screen against the machine-based learning selections. Conditions: Purified NDM-1, meropenem hydrolysis, absorbance 300 nm; series mostly up to 38.4 µM. The source says: Assay Submitter (PI): James Inglese Ph.D., Patricia Dranchak Ph.D., Mahesh Aitha Ph.D. Assay Development and Screening Technology Laboratory (ADST) National Center for Advancing Translational Sciences (NCATS), Rockville, MD National Institute of Health (NIH), Bethesda, Maryland The metallo-beta-lactamases (MBL) are a main antibiotic resistance mechanism evolved by bacteria. There is an urgent clinical need for MBL inhibitors to mitigate this growing threat. To support a machine-based learning study, qHTS has been used to experimentally test inhibitors identified by prediction tools.
Metallo-beta-lactamase type 2 (Klebsiella pneumoniae), sequence (C7C422 whole entry, looked up): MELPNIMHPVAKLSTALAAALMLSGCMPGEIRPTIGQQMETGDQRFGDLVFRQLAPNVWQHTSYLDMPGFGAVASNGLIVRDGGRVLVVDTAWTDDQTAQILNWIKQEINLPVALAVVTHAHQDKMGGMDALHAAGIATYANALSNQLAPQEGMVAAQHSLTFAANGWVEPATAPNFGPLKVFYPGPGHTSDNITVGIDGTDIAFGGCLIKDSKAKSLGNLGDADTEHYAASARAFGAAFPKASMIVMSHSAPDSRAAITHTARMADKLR
PROTOCOL TABLE (as described by Inglese et al., 2007) SEQUENCE No. (e.g., 1, 2, 3, etc.); […] (e.g., enzyme, Incubation, Reagent, etc.); VALUE; DESCRIPTION Primary Screen 1; NDM-1; 4 uL of 3 nM enzyme [2 nM final] in 50 mM HEPES (pH 7.0), 1 uM […], 0.01% Tween20; Use BioRaptr to dispense into two sets of Aurora black, clear bottom high base 1536-well plates 2; Compounds; 23 nL; Use Pin Tool (Wako) to transfer DMSO control and library compounds in DMSO 3; Incubate; >30 min 4a; Reagent; 2 uL of 50 uM nitrocefin [16.7 uM final] to one set of assay plates 4b; Reagent; 2 uL of 150 uM meropenem [50 uM final] to second set of assay plates 5a; Incubate; 15 min 5b; Incubate; 30 min 6a; Detector; Absorbance at 485 nm (bandwidth = 5 nm, 25 flashes/well) on Tecan Infinity 6b; Detector; Absorbance at 300 nm (bandwidth = 5 nm, 25 flashes/well) on Tecan Infinity NOTES (numbers refer to sequence above) 1; Column 1 of each plate received assay buffer without enzyme and columns 2-48 received enzyme for a final assay concentration of 2 nM. 2; Control plate contained DMSO in columns 1, 2, 3, and 4. 3; Compound interaction with enzyme. 4; Nitrocefin and meropenem substrates were prepared in the same assay buffer as step 1 for a final assay concentration of 16.7 uM and 50 uM, respectively, and added to all wells across respective sets of assay plates. 5; Default reader settings were applied for absorbance read at 485 nm (nitrocefin) or 300 nm (meropenem), bandwidth = 5 nm, 25 flashes/well. References: Inglese J, Shamu CE, Guy RK. 2007. Reporting data from high-throughput screening of small-molecule libraries. Nat Chem Biol. doi:10.1038/nchembio0807-438 Yasgar A, Shinn P, Jadhav A, Auld D, Michael S, Zheng W, Austin CP, Inglese J, Simeonov A. 2008. Compound Management for Quantitative High-Throughput Screening. J Lab Autom 13:79 - 89. doi:10.1016/j.jala.2007.12.004
(In qHTS, concentration-response curves come from the screen itself.)
In the case of `C[C@@H](NS(=O)(=O)c1ccccc1)c1onc(-c2cccnc2)c1C(=O)O`, the result was inactive.
For `C#CCN(C)CC[C@@H]1CC[C@H](O)[C@@H](C(=O)N(C)Cc2ccccc2)O1` the value was “inactive”; for `COCc1cc(C[C@@H]2CC[C@H](O)[C@@H](CNC(=O)C(C)(C)C)O2)no1`, “inactive”.
For `O=C(NC[C@H]1Cn2c(-c3ccccc3)cnc2CO1)C1CCOCC1` the value was “inactive”; for `O=C(NCc1ccccc1)O[C@H]1COCCN(c2nc3ccccc3o2)C1`, “inactive”.
The value for `O=C(Cc1ccccc1)Nc1ccc([C@@H](O)[C@H]2COCC(=O)N2CC2CC2)cc1` was “inactive”; that for `CC[C@@]1(C(=O)O)C[C@H](C(=O)NC(CO)CO)[C@H](c2ccc(OC)cc2)N1C` was “inactive”.
As for `O=C(CN1CC2CC(C1)[C@H]1CCCC(=O)N1C2)NCc1cc(F)ccc1F` (some centres not stated), the result was inactive.
Regarding `NCCn1cc(C(=O)NCC(O)c2ccccc2C(F)(F)F)nn1` (configuration not stated), the call was inactive.
For `C[C@@H](NC(=O)c1cccs1)c1onc(-c2ccc(F)cc2)c1C(=O)O` the value was “inactive”; for `O=[N+]([O-])c1cccc(-c2noc([C@@H]3C[C@@H](O)CN3Cc3ccccc3)n2)c1`, “inactive”.
For `CC(C)c1noc(-c2cccn3c(CNC(=O)c4cccc5[nH]ccc45)nnc23)n1` the value was “inactive”; for `CN(C)c1nccnc1OC1CCN(C(=O)CCCc2ccccc2)C1` (configuration not stated), “inactive”.
The value for `Cc1cc(C(=O)NCCc2csc(-c3cccnc3)n2)cc(S(N)(=O)=O)c1C` was “inactive”; that for `CC1(C)[C@H](Cc2cc(CCO)on2)C[C@@H]1N(S(C)(=O)=O)S(C)(=O)=O` was “inactive”; that for `CC(C)CCN1CCNC(=O)C1CC(=O)N(Cc1nccs1)C1CC1` (configuration not stated) was “inactive”.
Take `Cn1c(CN2CCOCC2)nnc1C1CCN(c2ncccc2C#N)CC1`: the call was inactive.
Regarding `CCCCNC(=O)c1cccc(CN2C(=O)CC(c3ccccc3C)C(C(=O)OCC)=C2C)c1` (configuration not stated), the result was inactive.
For `Cn1cnc2cc(-c3ccc(CO)cc3)cc(C(=O)NCc3cccnc3)c21` the value was “inactive”.
Regarding `Cc1cc(F)ccc1OC1CN(Cc2ccc(F)cc2)C1`, the call was inactive.
For `COc1ccc(-c2noc([C@@H]3Cc4nc[nH]c4CN3Cc3ccc(NC(C)=O)cc3)n2)cc1`, the compound was classed as inactive.
The value for `CC1(C)C[C@H](NC(=O)c2ccccc2)[C@@]2(CCC(=O)NCCN3CCOCC3)CC[C@](C)(O)C[C@@H]12` was “inactive”; that for `CC(C)(C)c1ccc(C(=O)Nc2nc3c(s2)C[C@@H]2[C@](C)(CO)[C@H](O)CC[C@@]2(C)[C@@H]3CC(=O)NC2CC2)cc1` was “inactive”; that for `O=C(COc1ccccc1Cl)N1CCCC(O)(CN2CCCC2)C1` (configuration not stated) was “inactive”.
For `COCC(=O)NC[C@@H]1C=C(C)[C@H](CC(=O)Nc2ccccn2)C[C@H]1C(C)C` the value was “inactive”.
The value for `Cc1cnccc1N1CCCN(C(=O)c2cccc(C3CCCNC3)c2)CC1` (configuration not stated) was “inactive”; that for `COC(=O)[C@@H]1Cc2ncn(C)c2CN1C(=O)c1ccc(-c2ccccc2)cc1` was “inactive”; that for `NC(=O)[C@H](Cc1cccs1)NC(=O)C1=C[C@@H](NC(=O)c2ccc(F)c(Cl)c2)[C@@H](O)[C@H](O)C1` was “inactive”.
In the case of `COc1ccc(CN2CCNc3cc(Nc4cccnc4)ncc3C2)cc1O`, the compound was classed as inactive.
The value for `CN1C[C@H](NCc2cccc(Cl)c2)CCC[C@@H](C(=O)NC2CC2)CC1=O` was “inactive”; that for `COc1ccc(CCC(=O)N2CCC(N3CC4CC(C3)[C@H]3CCCC(=O)N3C4)CC2)cc1` (some centres not stated) was “inactive”.
For `COC[C@H]1CCCN1C(=O)C[C@@H]1O[C@H](CNS(C)(=O)=O)[C@@H](O)[C@H]1O` the value was “inactive”; for `CN[C@@H](CO)C(=O)NCc1nc(-c2cccc(F)c2)c(-c2ccccn2)[nH]1`, “inactive”; for `COc1ccc(-c2nc3ccncc3[nH]2)cc1`, “inactive”.
For `CC(=O)N1CCC(N[C@H]2CC(C)(C)[C@@H]3C[C@@](C)(O)CC[C@]23CCC(=O)NCCN2CCOCC2)CC1` the value was “inactive”; for `CC(O)CNS(=O)(=O)c1cccc(C(=O)Nc2cccc3c2CCC3)c1` (configuration not stated), “inactive”; for `COCCN1C(=O)CCc2cc(NC(=O)c3ccc(C)c(C)c3)ccc21`, “inactive”.
Consider `OC[C@H]1CCN(c2ccnc3c(C(F)(F)F)cccc23)C[C@H]1O`, for which the result was inactive.
With `CC1CCN([C@@H]2[C@H](O)[C@H](CO)O[C@@H]2CNC(=O)c2ccccc2)CC1`, the outcome was inactive.
For `CC(=O)N1CCC(N2C[C@@H]3OCC(=O)N[C@@H]3C2)CC1` the value was “inactive”.
The value for `NC(=O)c1cccc(-c2n[nH]c3c2CC(=O)N(CC2CCOCC2)C3)c1` was “inactive”; that for `O=c1c2nc(-c3cccc(O)c3)ccc2ncn1Cc1ccccn1` was “inactive”.
The value for `Cc1cc(C(=O)N[C@H]2[C@H](O)[C@H](O)C[C@@H]2c2cccnc2)no1` was “inactive”; that for `COc1ccc(F)c(CN2CCCC(O)(CN(C)Cc3cc(C)on3)C2=O)c1` (configuration not stated) was “inactive”.
On to `O=C(Nc1cccnc1)c1ccnc(-c2nnc3ccc(Nc4ccccc4)nn23)c1`, for which the compound was called inactive.
With `CCc1nc2c(c(-c3ccc(Cl)cc3)n1)CCN(Cc1ccc(F)cc1)CC2`, the result was inactive.
Take `COCc1cn(C[C@H]2C[C@@H](NCc3nccs3)[C@H](O)[C@@H]2O)nn1`: the result was inactive.
Regarding `NC(=O)[C@H](Cc1cccs1)NC(=O)C1=C[C@@H](NC(=O)NC2CCCCC2)[C@@H](O)[C@H](O)C1`, the result was inactive.
For `CC(C)C1CN(C(=O)c2ccccc2-c2ncc[nH]2)CCC(=O)N1CC1CC1` (configuration not stated) the value was “inactive”; for `COC(=O)[C@H]1CN(C(C)=O)CCN1C(C)=O`, “inactive”.
Turning to `O=C(Cc1csc(-c2ccccc2)n1)N[C@H](c1ccccn1)C1CC(O)C1` (some centres not stated), the outcome was inactive.
For `Cc1cn(CC(=O)NC2CCOC3(CCOCC3)C2)c(=O)[nH]c1=O` (configuration not stated) the value was “inactive”; for `O=C1CN(C(=O)[C@H]2CN(Cc3ccccc3)C[C@H]2C(=O)O)CCN1`, “inactive”; for `Cc1noc(C2CC3(CCN(C(=O)C4CCC4)CC3)CN2C)n1` (configuration not stated), “inactive”.
The value for `Cc1ncsc1CCC(=O)N[C@@H]1CCOC[C@H]1OCC(=O)O` was “inactive”.
For `Cc1cc2c(cc1C(=O)N[C@H](c1ccccn1)C1CC(O)C1)OCCO2` (some centres not stated) the value was “inactive”; for `Cc1ccn2c(C(=O)N3CCCC(c4[nH]ncc4-c4ccccc4)C3)nnc2n1` (configuration not stated), “inactive”; for `c1cncc(Nc2cc3c(cn2)CN(Cc2ccsc2)CCN3)c1`, “inactive”.
On to `CC[C@@]1(O)CCN(C(=O)c2cccc(CCC(C)(C)O)c2)C[C@H]1O`, for which the compound was called inactive.
For `O=C(c1ccoc1)N1CCCC(CCc2ccc(F)c(F)c2)C1` (configuration not stated) the value was “inactive”.
The value for `Cc1cc(C)c(CNC(=O)c2nc(-c3cccc(O)c3)cc3[nH]ccc23)c(=O)[nH]1` was “inactive”; that for `COc1ccc(C(=O)NC[C@H]2O[C@@H](CC(=O)N3CCN(c4ccccc4OC)CC3)[C@H](O)[C@@H]2O)cc1` was “inactive”; that for `COc1ccc(CN2C(=O)[C@@H]3C[C@@H](O)CN3C3(CN(C4CCC4)C3)C2=O)cc1` was “inactive”.
The value for `O=C(Cc1ccccc1Cl)N1CCC(Cc2nc(-c3ccc(F)cc3)no2)CC1` was “inactive”.
In the case of `Cc1[nH]c2c(c1C(=O)N1CCCC(CCc3ccc(F)cc3)C1)C(=O)CCC2` (configuration not stated), the compound was classed as inactive.
For `O=C(c1ccccc1Cl)N1CCC2(CC1)Cc1ccccc1NC2=O` the value was “inactive”.
For `Cc1ccc(C(=O)NC2CCN(c3cn[nH]c(=O)c3)CC2)cc1C` the value was “inactive”.
The value for `O=C(NC1CCCCC1)O[C@@H]1CO[C@H]2[C@@H]1OC[C@@H]2NS(=O)(=O)c1ccc(Cl)cc1` was “inactive”; that for `O=C(Nc1ccc(C2(C(=O)NCc3ccco3)CCCCC2)cc1)C1CC1` was “inactive”; that for `CN1Cc2ccc(NCc3ccccc3)nc2C(C)(C(=O)NCCc2cnc[nH]2)C1` (configuration not stated) was “inactive”.
In the case of `CN1c2cccnc2CN(Cc2cccc(Cl)c2)CC[C@H]1CO`, the compound was called inactive.
The value for `COc1ccc2nc(C[C@@H]3C[C@@H](C(C)C)[C@H](CNC(=O)Nc4ccc(F)cc4)C=C3C)[nH]c2c1` was “inactive”; that for `COc1ccc(C(=O)N2C[C@@H]3OCC(=O)N(Cc4nccn4C)[C@@H]3C2)cc1` was “inactive”; that for `COc1ccccc1CN1CC(c2noc(-c3ccc(C)cc3C)n2)CC1=O` (configuration not stated) was “inactive”.
Consider `COc1ccccc1-c1ccc2ncc(Nc3cccc(N[S+](C)(=O)[O-])c3)n2n1`, for which the compound was classed as inactive.
The value for `Cc1nccn1-c1ccccc1CNC1CCC2(CCNCC2)CC1` was “inactive”.
The value for `COC(=O)[C@H](NC(=O)[C@@H]1C[C@@H](NS(=O)(=O)c2cccc(C(F)(F)F)c2)CCN1C(=O)CCC(=O)O)C(C)C` was “inactive”; that for `C=CCNC(=O)[C@@H]1Cc2cn(Cc3ccncc3)c3cccc(c23)[C@H](CC(C)C)N1` was “inactive”; that for `COc1cccc(CN2C[C@@H]3C(C(=O)O)[C@@H]3C2)c1OCCn1ccnc1` (some centres not stated) was “inactive”.
The value for `COC(=O)CO[C@@H]1CO[C@H]2[C@@H]1OC[C@@H]2NC(=O)Nc1cccc(C(F)(F)F)c1` was “inactive”; that for `c1cc(-c2n[nH]c(CNC3CCC4(CCNCC4)CC3)n2)ccn1` was “inactive”.
For the compound `COCC(=O)N1CCc2nc(N(C)CCc3ccncc3)[nH]c(=O)c2CC1`, the result was inactive.
Regarding `O=C1CC(C(=O)O)C2(CCN(c3cc(C(=O)O)c4ccccc4n3)CC2)N1` (configuration not stated), the compound was classed as inactive.
For `O=C1Nc2ccc(/C=C/c3ccccc3)cc2C(=O)N2CC[C@H](NS(=O)(=O)c3cccs3)[C@@H]12` the value was “inactive”.
For `COC(=O)c1ccc2nc(C[C@@H]3C[C@@H](C(C)C)[C@H](CNCc4ccccc4F)C=C3C)[nH]c2c1` the value was “inactive”; for `CCCCc1cc(C[C@@H]2C[C@H](NC(=O)NCC)C2(C)C)no1`, “inactive”; for `COCC(=O)N1CC[C@@H](CC(=O)O)[C@@H](CC2=NCCc3cc(OC)ccc32)C1`, “inactive”.
As to `O=C(Nc1cccnc1)N1CCOC[C@H](Oc2ccccc2)C1`, the outcome was inactive.
As for `c1c(CC2CCCCC2)nnn1[C@H]1CO[C@H]2[C@@H]1OC[C@@H]2NCC1CCCCC1`, the compound was classed as inactive.
For `O=C(Nc1ccc(F)cc1)N1C[C@@H]2OCC(=O)N(Cc3ccc(OC(F)(F)F)cc3)[C@@H]2C1` the value was “inactive”; for `O=C(Nc1ccc(Oc2ccccc2)cc1)N[C@H]1CO[C@H]2[C@@H]1OC[C@H]2OC(=O)Nc1cccc(C(F)(F)F)c1`, “inactive”.
The value for `Cc1cc(C(=O)N[C@@H]2C[C@H](Cn3cc(C4CC4)nn3)[C@@H](O)[C@H]2O)no1` was “inactive”.
